Results filed as inconclusive are left out. A call without a number means that no potency is given here. Active and inactive are the calls of the source. Calls come from the whole dose curve; as a rule, active = well fitted curve in the direction sought with a large enough effect; inconclusive = small, poorly fitted or top-dose-only effect, or another doubt; inactive = no such curve, though single readings can be large; an effect the other way counts as inactive or inconclusive.
Assays:
[1] = qHTS of pediatric cancer cell lines to identify multiple opportunities for drug repurposing: Confirmatory screen for NB-EBc1 cells (AID 1347115);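 note: cells exposed to compound for 48 h before the viability read; nearly all actives have a fitted effect of over 45% in size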; note: potency is the fitted concentration of half-maximal effect
Summary of the method: (§1)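 Cells (500-1,000/well) rested 5 h, then received compounds for 48 h; metabolically active cells were measured by CellTiter-Glo luminescence. Final concentrations spanned up to 46 µM (MIPE, 11-point) or 0.59 nM-46 µM (NPC, 8-point) in primary screens, 11-point in follow-ups.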

[2] = qHTS of pediatric cancer cell lines to identify multiple opportunities for drug repurposing: Confirmatory screen for SJ-GBM2 cells (AID 1347116); note: nearly all actives have a fitted effect of over 60% in size; note: potency is the fitted concentration of half-maximal effect
Summary of the method: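 Viability measured as metabolically active cells via CellTiter-Glo luminescence following 48 hours of compound exposure, 11-point dilutions in confirmatory testing. 500-1,000 cells/well plated 5 hours before dosing; controls were DMSO and 2.3 µM bortezomib.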

[3] = qHTS of pediatric cancer cell lines to identify multiple opportunities for drug repurposing: Confirmatory screen for control Hh wild type fibroblast cells (AID 1347121); note: nearly all actives have a fitted effect of over 70% in size
Summary of the method: as §1

[4] = qHTS of pediatric cancer cell lines to identify multiple opportunities for drug repurposing: Confirmatory screen for U-2 OS cells (AID 1347122); note: nearly all actives have a fitted effect of over 65% in size; note: potency is the fitted concentration of half-maximal effect
Summary of the method: as §1

[5] = qHTS of pediatric cancer cell lines to identify multiple opportunities for drug repurposing: Confirmatory screen for Rh41 cells (AID 1347123);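 note: 48 h compound exposure; nearly all actives have a fitted effect of over 60% in size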; note: potency is the fitted concentration of half-maximal effect
Summary of the method: as §1

[6] = qHTS of pediatric cancer cell lines to identify multiple opportunities for drug repurposing: Confirmatory screen for Rh18 cells (AID 1347125); note: nearly all actives have a fitted effect of over 55% in size; note: potency is the fitted concentration of half-maximal effect
Summary of the method: as §1

[7] = qHTS of pediatric cancer cell lines to identify multiple opportunities for drug repurposing: Confirmatory screen for Rh30 cells (AID 1347126); note: nearly all actives have a fitted effect of over 55% in size; note: potency is the fitted concentration of half-maximal effect
Summary of the method: as §1

[8] = qHTS of pediatric cancer cell lines to identify multiple opportunities for drug repurposing: Confirmatory screen for OHS-50 cells (AID 1347128);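 note: compound exposure lasted 48 h at 37 degrees C; nearly all actives have a fitted effect of over 55% in size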; note: potency is the fitted concentration of half-maximal effect
Summary of the method: as §1

[9] = qHTS of pediatric cancer cell lines to identify multiple opportunities for drug repurposing: Confirmatory screen for SK-N-SH cells (AID 1347129);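 note: cells exposed to compound for 48 h before viability read; nearly all actives have a fitted effect of over 60% in size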; note: potency is the fitted concentration of half-maximal effect
Summary of the method: as §1

[10] = test system: Zika virus NS2B-NS3 protease; assay: Primary screen GU AMC qHTS for Zika virus inhibitors (AID 1347154); note: nearly all actives have a fitted effect of over 70% in size; note: potency is the fitted concentration of half-maximal effect
Summary of the method: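 Fluorogenic AMC-substrate cleavage by noncovalent NS2B-NS3 protease complex (25 nM, pH 8.0 Tris buffer with Tween 20) followed for 15 minutes at room temperature (~20% conversion). Percent inhibition from ex340/em450 signal change, fitted by 4-parameter Hill equation.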

[11] = qHTS of pediatric cancer cell lines to identify multiple opportunities for drug repurposing: Confirmatory screen for BT-37 cells (AID 1347117); note: nearly all actives have a fitted effect of over 55% in size; note: potency is the fitted concentration of half-maximal effect
Summary of the method: as §1

[12] = qHTS of pediatric cancer cell lines to identify multiple opportunities for drug repurposing: Confirmatory screen for RD cells (AID 1347124);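 note: cells exposed to compound for 48 h before viability readout; nearly all actives have a fitted effect of over 65% in size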; note: potency is the fitted concentration of half-maximal effect
Summary of the method: as §1

[13] = qHTS of pediatric cancer cell lines to identify multiple opportunities for drug repurposing: Confirmatory screen for MG 63 (6-TG R) cells (AID 1347119); note: nearly all actives have a fitted effect of over 55% in size
Summary of the method: as §1

[14] = qHTS of pediatric cancer cell lines to identify multiple opportunities for drug repurposing: Confirmatory screen for Saos-2 cells (AID 1347127); note: nearly all actives have a fitted effect of over 60% in size; note: potency is the fitted concentration of half-maximal effect
Summary of the method: as §1

Structure (SMILES) | Potency [1] | Potency [2] | Potency [3] | Potency [4] | Potency [5] | Potency [6] | Potency [7] | Potency [8] | Potency [9] | Potency [10] | Potency [11] | Potency [12] | Potency [13] | Potency [14]
CC=C1NC(=O)[C@H]2CSSCCC=C[C@H](CC(=O)N[C@H](C(C)C)C(=O)N2)OC(=O)[C@H](C(C)C)NC1=O | inactive | inactive | inactive | inactive | inactive | inactive | inactive | inactive | inactive | inactive |  |  |  | 
Cc1cn2c(-c3cn[nH]c3)cnc2c(Nc2ccc(C(=O)N3CCNCC3)cc2F)n1 | inactive |  | inactive | inactive | 5.85 µM (active) |  | 16.5 µM (active) | 16.5 µM (active) | 7.43 µM (active) | inactive | 10.4 µM (active) | inactive |  | 
Cc1ccc(NC(=O)C2(c3ccc4c(c3)OC(F)(F)O4)CC2)nc1-c1cccc(C(=O)O)c1 | inactive |  | inactive | 9.27 µM (active) | 8.27 µM (active) |  | 9.27 µM (active) |  | inactive | inactive | inactive | 10.4 µM (active) | inactive | inactive
COc1cc2c(Oc3ccc(-c4cnc(Nc5ccc(F)cc5)n(C)c4=O)cc3F)ccnc2cc1OCCCN1CCOCC1 | 18.5 µM (active) | 14.7 µM (active) |  | 4.65 µM (active) | 3.69 µM (active) | 8.27 µM (active) | 4.65 µM (active) | 3.69 µM (active) | 3.32 µM (active) | 24.1 µM (active) | 18.5 µM (active) | 11.7 µM (active) |  | 7.37 µM (active)
Cc1c(C)n(Cc2ccc(-c3ccccc3C(=O)O)cc2)c2ccc(C(=O)N[C@@H](C)c3ccc([N+](=O)[O-])cc3)cc12 | inactive |  | inactive | inactive | 9.27 µM (active) | inactive | inactive | inactive | inactive | 19.2 µM (active) | inactive | inactive |  | inactive
Cc1c(NC(=O)OC[C@@H]2COCCN2)cn2ncnc(Nc3ccc4c(cnn4Cc4cccc(F)c4)c3)c12 | inactive |  | inactive | 20.8 µM (active) | 16.5 µM (active) |  |  |  |  | inactive | 18.5 µM (active) | inactive |  | inactive
OCCCNc1cc(-c2ccnc(Nc3cccc(Cl)c3)n2)ccn1 | inactive | 0.369 µM (active) | inactive |  | 0.0522 µM (active) |  | 0.414 µM (active) | 0.329 µM (active) | 0.148 µM (active) | inactive | 0.261 µM (active) |  |  | 0.261 µM (active)

Reference: PubChem BioAssay (NCATS)
